This is part of a sample that, as a whole, favours compounds with a hit. Of some 83,000 tested, about 20% had one in any assay.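 Interpretation: 100, growth as untreated; towards 0, rising growth inhibition; 0, no net growth; 0 to -100, cell death. Compounds scoring below 10 were considered active.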 Values without a mark were called inactive. The source made the active and inactive calls.
Columns and labels:
Test in all cases: NCI-60 one-dose screen, 48 h (100 = growth as untreated, 0 = no growth, -100 = all killed)
Details in all cases: 10 µM unless noted
HCT-15 colon = test system: HCT-15 colon
HT29 colon = test system: HT29 colon
SNB-75 CNS = test system: SNB-75 CNS
SNB-19 CNS = test system: SNB-19 CNS
U251 CNS = test system: U251 CNS
PC-3 prostate = test system: PC-3 prostate
SK-MEL-5 melanoma = test system: SK-MEL-5 melanoma
UACC-62 melanoma = test system: UACC-62 melanoma
LOX IMVI melanoma = test system: LOX IMVI melanoma
SK-MEL-28 melanoma = test system: SK-MEL-28 melanoma

SMILES	growth (HCT-15 colon)	growth (HT29 colon)	growth (SNB-75 CNS)	growth (SNB-19 CNS)	growth (U251 CNS)	growth (PC-3 prostate)	growth (SK-MEL-5 melanoma)	growth (UACC-62 melanoma)	growth (LOX IMVI melanoma)	growth (SK-MEL-28 melanoma)
CCOC(=O)C1=C(C)NC(=O)NC1c1cc(=O)oc2ccc(C)cc12 (stereo not given)	104%	95.2%	97%	106%	102%	97.2%	98.2%	99%	97.5%	107%
N#Cc1c(-c2ccc(Cl)cc2)csc1NC(=O)Nc1cccc(C(F)(F)F)c1	11.7%	13%	29.3%	12.1%	6.02% (active)	11.1%	22.4%	12.5%	5.9% (active)	14.3%
C/C(=C(/c1ccc(Cl)cc1)c1ccc(OCCN2CCCC2)cc1)c1ccccc1	8.01% (active)	4.46% (active)	86.1%	80.7%	63.9%	64.5%	14.9%	48.9%	30.6%	62%
CN1CC[C@@H](c2c(O)cc(O)c3c(=O)cc(-c4ccccc4Cl)oc23)[C@@H]1CO	3.39% (active)	-12.6% (active)	-63.9% (active)	10.2%	4.32% (active)	1.22% (active)	-9% (active)	-51.4% (active)	6.25% (active)	-25.6% (active)
CS(=O)(=O)N1CCc2c(-c3cnc(N)nc3)nc(N3CCOCC3)nc21	9.65% (active)	6.31% (active)	-45.1% (active)	16.1%	12.4%	10.1%	-3.03% (active)	-41.1% (active)	1.28% (active)	-15.9% (active)
C=C1C(=O)O[C@H]2[C@H]1CC/C(C=Nc1c(N)cc(C(F)(F)F)cc1C(F)(F)F)=C\CC[C@@]1(C)O[C@@H]21	-31.1% (active)	-15.2% (active)	48.6%	36.8%	8.57% (active)	-12.8% (active)	-43.6% (active)	-57.1% (active)	-87.5% (active)	-17.2% (active)
Cc1cc([C@@H](C)Nc2ccccc2C(=O)O)c2nc(N3CCOCC3)cc(=O)n2c1	44.5%	35.9%	-19.5% (active)	52.8%	55.4%	30.5%	52.5%	14%	30.1%	43.9%
CCCCCCCCCNCCCCCCCCC	32.4%	0.373% (active)	67.2%	82.2%	49%	59.4%	54.1%	83.2%	41.9%	43.5%
COc1ccc(C2CC(=O)c3c(O)c(OC)c(OC)c(OC)c3O2)cc1O (stereo not given)	9.19% (active)	101%	39.9%	36.9%	25.7%	31.2%	18.9%	35.2%	40.9%	52.9%
NN1C(=O)CSC1=S	105%	83.9%	95.6%	116%	85.6%	93.4%	104%	116%	98.6%	115%
COc1cc2c(Oc3ccc(NC(=O)C4(C(=O)Nc5ccc(F)cc5)CC4)cc3F)ccnc2cc1OCCCN1CCOCC1	-26% (active)	-59.2% (active)	-96.9% (active)	10.6%	-57.8% (active)	7.39% (active)	-96.1% (active)	-67.8% (active)	-89.5% (active)	-78.2% (active)
COc1cnc2c(c1)C(=O)c1c-2n(CCCN2CCC(O)CC2)c(=O)c2cc(Cl)ccc12	-71.5% (active)	-54.6% (active)	49.1%	34.2%	-76.7% (active)	41.9%	50.7%	24.5%	-86.3% (active)	102%
CCN(CC)c1cc2oc3cc(N)cc(=N)c-3nc2cc1C	37.8%	86.7%	11.6%	69.7%	19.4%	39.2%	-2.64% (active)	30.8%	-0.53% (active)	34.3%
COc1ccc2c(CCCC(c3ccccc3)c3ccccc3)c3[n+](cc2c1OC)CCc1cc2c(cc1-3)OCO2	13.2%	-2.94% (active)	-19.1% (active)	-16.4% (active)	-76.2% (active)	-68.8% (active)	-100% (active)	-71.7% (active)	-100% (active)	-78.7% (active)
CC[C@H](CO)Nc1nc(NCc2ccccc2)c2ncn(C(C)C)c2n1	53.4%	54%	57.4%	67.9%	62.5%	70.8%	66.5%	46.8%	51.1%	55.5%
Nc1c(C(=O)c2ccccc2)sc2nc(-c3cccs3)cc(-c3cccs3)c12	31.2%	11.2%	22.2%	42.9%	25.6%	33%	43.7%	28.7%	51.5%	64.9%
O=C(Cn1ccnc1)Nc1ccc(-c2nc3ccccc3s2)cc1	87%	93.3%	88.8%	76.5%	71.9%	65.9%	39.2%	82.9%	73.4%	105%
CCn1cc(-c2ccnc3[nH]c(-c4cccc(CN(C)C)c4)cc23)c(-c2ccc(NC(=O)N(C)C)cc2)n1	24.6%	-7.89% (active)	-52.6% (active)	55%	38.2%	30.6%	37.5%	39.9%	-76.9% (active)	45.2%
COc1ccc(Br)cc1NC(=O)Nc1cccc2c1ccn2Cc1ccnc(N)c1	1.92% (active)	-40.6% (active)	26.7%	37.3%	13.9%	17.3%	23.5%	29%	-68% (active)	53.3%
NC1=Nc2cc(OCCCN3Cc4ccccc4C3)c(OCC3CC3)cc2C12CCCC2	25.1%	5.45% (active)	60.3%	82.4%	49.5%	45.4%	-11% (active)	45.7%	8.85% (active)	-44% (active)
Clc1ccc2c(NCCCNCc3ccc4c(c3)OCO4)ccnc2c1	13.2%	4.6% (active)	96.2%	88.7%	10.6%	51.6%	-96% (active)	89.8%	8.83% (active)	51.2%
COc1ccc(COc2cc3oc(=O)c4cc(C(C)O)ccc4c3cc2OC)cc1 (stereo not given)	36.6%	30.1%	13.7%	31.9%	46.5%	53%	56.3%	50.4%	76.3%	56.3%

Source: PubChem BioAssay (NCI)
